Test [1] concerns PRMT1 (protein arginine N-methyltransferase 1). Kind of test: PRMT1 binders on small-molecule microarrays, primary screen, biochemical, small-molecule microarray, 635 nm fluorescence (AID 1088).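 Note: binding of Prmt1 protein to compounds spotted on small-molecule microarray slides.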 As to conditions: small-molecule microarray binding, higher = more signal.
The nature of test [2]: yeast growth modulation, basal conditions, primary screen, YJM789 clinical isolate, OD600, 24 h (AID 1089).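 Note: growth of clinical yeast isolate S. cerevisiae YJM 789 seeded 1000 cells per well; test concentration not given here.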 As to conditions: S. cerevisiae YJM789 growth, higher = more signal, called active from +8 up or from −8 down.
Test [3] in a line: fission yeast growth modulation, primary screen, strain 972, OD600, 24 h, no modulator (AID 1090).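 Note: basal condition with compound alone and no growth modifier present; test concentration not given here.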 The following applies: S. pombe 972 growth, higher = more signal, called active from +8 up or from −8 down.
Test [4] can be described thus: S. cerevisiae growth modulation with rapamycin, primary screen, strain BY4716, OD600, 96 h (AID 1091). Note: test concentration not given here. The following applies: higher = more signal, called active from +8 up or from −8 down.
For test [5], the target named is Torsin-1A-interacting protein 2 (Homo sapiens) (UniProt Q8NFQ8). In words: LULL1 binders on small-molecule microarray, primary screen, cell lysate, human LULL1 lysate, 635/667 nm fluorescence (AID 1092).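 Note: probe is lysate of COS7 cells overexpressing human LULL1; score merges per-feature 667 nm fluorescence with signal-to-noise.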 The following applies: hLULL1 lysate binding, 635 nm fluorescence, higher = more signal.
Torsin-1A-interacting protein 2 (Homo sapiens), sequence (Q8NFQ8 whole entry, looked up): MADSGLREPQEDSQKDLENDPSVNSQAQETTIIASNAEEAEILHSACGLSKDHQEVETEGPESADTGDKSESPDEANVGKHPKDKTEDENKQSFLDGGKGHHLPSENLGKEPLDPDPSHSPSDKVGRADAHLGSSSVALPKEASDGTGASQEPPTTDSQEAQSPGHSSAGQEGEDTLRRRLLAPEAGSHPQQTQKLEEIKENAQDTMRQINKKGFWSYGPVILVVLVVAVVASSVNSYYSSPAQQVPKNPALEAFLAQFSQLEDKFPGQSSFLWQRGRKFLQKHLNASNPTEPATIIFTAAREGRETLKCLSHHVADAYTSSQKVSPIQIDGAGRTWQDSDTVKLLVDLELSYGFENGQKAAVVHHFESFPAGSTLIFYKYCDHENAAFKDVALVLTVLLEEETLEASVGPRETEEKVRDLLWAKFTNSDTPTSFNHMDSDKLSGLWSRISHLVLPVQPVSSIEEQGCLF
The nature of test [6]: E. coli growth modulation, two-sided OD650, primary screen, E. coli filamentation project, strain DRC41, 24 h (AID 1093).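 Note: MC1000 strain lacking acrAB efflux and sulA so SOS filamentation is blocked; test concentration not given here.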 The following applies: OD650, 24 h, higher = more signal, called active from +8 up or from −8 down.
A short description of test [7]: small-molecule microarray binders of probe aLefty2, primary screen, biochemical, biotinylated probe, 635/667 nm fluorescence (AID 1094).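 Note: score merges spot fluorescence near 667 nm with spot signal-to-noise ratio.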 As to conditions: higher = more signal.
Test [8] concerns Noggin (protein binding on small-molecule microarray). Kind of test: Noggin binders on small-molecule microarray, primary screen, biochemical, 635/667 nm fluorescence (AID 1095).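 Note: score merges 667 nm feature fluorescence with signal to noise over triplicate slides.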 The following applies: 635 nm fluorescence, higher = more signal.
The target in test [9] is Neurogenic locus notch homolog protein 3 (Homo sapiens) (UniProt Q9UM47). In words: NOTCH3 binders on small-molecule microarray, primary screen, biochemical, 635/667 nm fluorescence (AID 1096). The following applies: NOTCH3 binding, 635 nm fluorescence, higher = more signal.
Neurogenic locus notch homolog protein 3 (Homo sapiens), sequence (Q9UM47 whole entry, looked up): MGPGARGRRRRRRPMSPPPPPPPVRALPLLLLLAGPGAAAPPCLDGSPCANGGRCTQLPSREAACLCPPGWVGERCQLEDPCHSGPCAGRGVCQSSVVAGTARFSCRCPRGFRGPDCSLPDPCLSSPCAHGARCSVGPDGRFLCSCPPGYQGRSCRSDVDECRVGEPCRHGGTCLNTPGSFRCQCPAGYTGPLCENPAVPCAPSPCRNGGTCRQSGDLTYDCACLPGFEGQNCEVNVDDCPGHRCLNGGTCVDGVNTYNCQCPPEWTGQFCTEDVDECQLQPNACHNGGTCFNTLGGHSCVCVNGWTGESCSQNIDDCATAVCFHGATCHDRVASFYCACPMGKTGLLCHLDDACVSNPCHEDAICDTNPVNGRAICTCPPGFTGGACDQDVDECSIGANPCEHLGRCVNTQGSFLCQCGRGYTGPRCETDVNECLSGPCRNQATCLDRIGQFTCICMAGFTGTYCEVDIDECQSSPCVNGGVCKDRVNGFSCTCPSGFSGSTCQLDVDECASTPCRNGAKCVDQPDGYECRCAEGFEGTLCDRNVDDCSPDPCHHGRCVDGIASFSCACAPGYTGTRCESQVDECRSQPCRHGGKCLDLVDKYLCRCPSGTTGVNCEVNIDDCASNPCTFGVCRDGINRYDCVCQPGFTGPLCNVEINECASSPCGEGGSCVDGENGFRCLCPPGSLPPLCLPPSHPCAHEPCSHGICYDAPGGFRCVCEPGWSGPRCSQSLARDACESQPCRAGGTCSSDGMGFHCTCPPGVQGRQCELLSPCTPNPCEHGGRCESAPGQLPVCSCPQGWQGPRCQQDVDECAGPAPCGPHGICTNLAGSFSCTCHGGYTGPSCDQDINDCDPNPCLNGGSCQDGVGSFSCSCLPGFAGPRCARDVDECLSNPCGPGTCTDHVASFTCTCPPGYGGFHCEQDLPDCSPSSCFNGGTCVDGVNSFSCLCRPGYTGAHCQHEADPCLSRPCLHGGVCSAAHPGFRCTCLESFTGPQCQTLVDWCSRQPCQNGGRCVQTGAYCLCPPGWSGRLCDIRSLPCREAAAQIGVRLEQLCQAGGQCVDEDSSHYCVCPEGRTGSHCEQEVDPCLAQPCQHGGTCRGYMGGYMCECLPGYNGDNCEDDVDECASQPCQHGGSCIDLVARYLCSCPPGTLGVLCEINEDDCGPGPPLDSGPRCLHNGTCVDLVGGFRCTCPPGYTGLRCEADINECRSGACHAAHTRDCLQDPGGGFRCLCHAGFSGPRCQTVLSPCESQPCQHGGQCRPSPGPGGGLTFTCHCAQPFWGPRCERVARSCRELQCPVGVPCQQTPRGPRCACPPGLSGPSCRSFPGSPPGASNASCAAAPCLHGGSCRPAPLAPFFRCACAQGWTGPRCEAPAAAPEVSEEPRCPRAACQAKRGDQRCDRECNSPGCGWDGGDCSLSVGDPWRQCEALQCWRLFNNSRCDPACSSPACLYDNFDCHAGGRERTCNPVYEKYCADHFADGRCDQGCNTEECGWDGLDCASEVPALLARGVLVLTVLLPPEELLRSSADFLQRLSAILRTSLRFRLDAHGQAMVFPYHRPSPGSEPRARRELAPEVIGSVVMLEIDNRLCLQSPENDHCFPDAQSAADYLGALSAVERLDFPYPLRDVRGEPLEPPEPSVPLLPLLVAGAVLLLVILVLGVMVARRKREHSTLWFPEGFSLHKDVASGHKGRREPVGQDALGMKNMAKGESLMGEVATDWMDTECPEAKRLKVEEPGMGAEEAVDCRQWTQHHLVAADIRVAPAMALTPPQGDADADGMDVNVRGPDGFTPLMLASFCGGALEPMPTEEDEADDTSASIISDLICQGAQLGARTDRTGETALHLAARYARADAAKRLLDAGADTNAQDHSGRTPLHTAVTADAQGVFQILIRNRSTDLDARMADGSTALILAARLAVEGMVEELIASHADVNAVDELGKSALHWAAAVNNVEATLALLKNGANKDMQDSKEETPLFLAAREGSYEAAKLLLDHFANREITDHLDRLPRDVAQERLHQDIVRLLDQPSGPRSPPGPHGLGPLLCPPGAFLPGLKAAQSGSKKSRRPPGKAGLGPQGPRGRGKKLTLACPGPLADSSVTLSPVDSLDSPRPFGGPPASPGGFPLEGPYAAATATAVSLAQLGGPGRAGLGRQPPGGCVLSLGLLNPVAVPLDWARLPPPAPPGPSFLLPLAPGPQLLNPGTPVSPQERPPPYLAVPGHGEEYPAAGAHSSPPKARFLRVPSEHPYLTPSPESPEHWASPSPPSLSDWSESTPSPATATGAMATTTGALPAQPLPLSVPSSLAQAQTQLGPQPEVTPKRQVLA
Test [10] in a line: small-molecule microarray binders of probe aEGFR, primary screen, biochemical, biotinylated probe, 635/667 nm fluorescence (AID 1097).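 Note: probe is a biotinylated anti-EGFR antibody binding compounds printed on slides; score combines fluorescence near 667 nm and signal to noise of each spot.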 The following applies: higher = more signal.
Test [11] concerns Plasmodium falciparum Sir2 (PF13_0152, Sir2A). Kind of test: pfSir2 binders on small-molecule microarrays, primary screen, biochemical, small-molecule microarray, 635 nm fluorescence (AID 1098).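 Note: score merges spot fluorescence intensity with its signal-to-noise ratio.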 As to conditions: small-molecule microarray binding, fluorescence 635 nm; higher = more signal.
Test [12] is described as follows: small-molecule microarray binders of probe aDKK1, primary screen, biochemical, biotinylated probe, 635/667 nm fluorescence (AID 1099).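 Note: score merges 667nm spot fluorescence with signal to noise across triplicate slides; reference of the scale not given here.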 As to conditions: higher = more signal.
The nature of test [13]: small-molecule microarray binders of probe aCHRDL2, primary screen, biochemical, biotinylated probe, 635/667 nm fluorescence (AID 1100). As to conditions: higher = more signal.
Test [14] is described as follows: splicing luciferase reporter signal modulators, primary screen, spliceosome inhibition project, cell-based, HEK293, splice +/- reporter (AID 1101).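 Note: HEK293 cells carrying a splicing-competent luciferase reporter gene; test concentration not given here.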 As to conditions: luminescence, 24 h, higher = more signal, called active from +8 up or from −8 down. For orientation: A reporter such as luciferase makes a cellular process visible.
Test [15] addresses Fibroblast growth factor 10 (Homo sapiens) (UniProt O15520). Kind of test: FGF10 binders on small-molecule microarrays, primary screen, biochemical, small-molecule microarray, 635 nm fluorescence (AID 1102). The following applies: FGF10 binding, fluorescence 635 nm, higher = more signal.
Test [16] has as its system glycogen synthase kinase-3 (GSK3A per assay name; protocol says GSK3B). Kind of test: GSK3 binders on small-molecule microarrays, primary screen, biochemical, small-molecule microarray, 635 nm fluorescence, GSK3A (AID 1103). Note: the record names both GSK3A and GSK3B. As to conditions: small-molecule microarray binding, fluorescence 635 nm; higher = more signal.
Test [17] addresses Epidermal growth factor receptor (Homo sapiens) (UniProt P00533). Kind of test: EGFR binders on small-molecule microarrays, primary screen, biochemical, small-molecule microarray, 635 nm fluorescence (AID 1104).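 Note: score merges 667 nm emission intensity with spot signal to noise over triplicate slides.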 As to conditions: EGFR binding, higher = more signal.
Test [18] addresses Follistatin-related protein 3 (Homo sapiens) (UniProt O95633). Kind of test: FSTL3 binders on small-molecule microarrays, primary screen, biochemical, small-molecule microarray, 635 nm fluorescence (AID 1105).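 Note: score merges emission near 667 nm and signal to noise per printed spot across three slides.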 As to conditions: FSTL3 binding, higher = more signal.
The target of test [19] is Dickkopf-related protein 1 (Homo sapiens) (UniProt O94907). Kind of test: DKK1 binders on small-molecule microarrays, primary screen, biochemical, small-molecule microarray, 635 nm fluorescence scan (AID 1106).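 Note: score merges emission near 667 nm with signal to noise over three replicate slides.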 As to conditions: DKK1 binding, higher = more signal.
Dickkopf-related protein 1 (Homo sapiens), sequence (O94907 whole entry, looked up): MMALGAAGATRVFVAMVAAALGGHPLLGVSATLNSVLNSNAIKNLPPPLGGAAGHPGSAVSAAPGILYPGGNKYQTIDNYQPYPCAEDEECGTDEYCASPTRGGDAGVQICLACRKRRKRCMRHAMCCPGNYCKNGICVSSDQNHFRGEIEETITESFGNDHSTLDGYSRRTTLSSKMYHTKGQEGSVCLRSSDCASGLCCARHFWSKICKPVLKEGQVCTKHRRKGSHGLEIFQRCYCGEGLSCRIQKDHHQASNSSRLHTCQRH
Test [20] concerns Inhibin beta A chain (activin A). In words: INHBA (activin A) binders on microarrays, primary screen, biochemical, small-molecule microarray, 635 nm fluorescence scan (AID 1107).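 Note: mouse activin A protein probed at 4.33 µg/mL on printed slides; score merges bound-protein fluorescence near 667 nm with spot signal-to-noise.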 As to conditions: small-molecule microarray binding, higher = more signal.

Active and inactive are the calls of the source.

Follistatin-related protein 3 (Homo sapiens), sequence (O95633 whole entry, looked up): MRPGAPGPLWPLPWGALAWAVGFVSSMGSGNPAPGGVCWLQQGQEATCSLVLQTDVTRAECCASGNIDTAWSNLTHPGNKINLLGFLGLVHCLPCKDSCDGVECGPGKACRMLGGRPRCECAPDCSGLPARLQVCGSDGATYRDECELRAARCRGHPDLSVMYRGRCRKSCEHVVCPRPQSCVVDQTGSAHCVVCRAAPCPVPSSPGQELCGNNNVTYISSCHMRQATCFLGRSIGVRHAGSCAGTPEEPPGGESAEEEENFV
Epidermal growth factor receptor (Homo sapiens), sequence (P00533 whole entry, looked up): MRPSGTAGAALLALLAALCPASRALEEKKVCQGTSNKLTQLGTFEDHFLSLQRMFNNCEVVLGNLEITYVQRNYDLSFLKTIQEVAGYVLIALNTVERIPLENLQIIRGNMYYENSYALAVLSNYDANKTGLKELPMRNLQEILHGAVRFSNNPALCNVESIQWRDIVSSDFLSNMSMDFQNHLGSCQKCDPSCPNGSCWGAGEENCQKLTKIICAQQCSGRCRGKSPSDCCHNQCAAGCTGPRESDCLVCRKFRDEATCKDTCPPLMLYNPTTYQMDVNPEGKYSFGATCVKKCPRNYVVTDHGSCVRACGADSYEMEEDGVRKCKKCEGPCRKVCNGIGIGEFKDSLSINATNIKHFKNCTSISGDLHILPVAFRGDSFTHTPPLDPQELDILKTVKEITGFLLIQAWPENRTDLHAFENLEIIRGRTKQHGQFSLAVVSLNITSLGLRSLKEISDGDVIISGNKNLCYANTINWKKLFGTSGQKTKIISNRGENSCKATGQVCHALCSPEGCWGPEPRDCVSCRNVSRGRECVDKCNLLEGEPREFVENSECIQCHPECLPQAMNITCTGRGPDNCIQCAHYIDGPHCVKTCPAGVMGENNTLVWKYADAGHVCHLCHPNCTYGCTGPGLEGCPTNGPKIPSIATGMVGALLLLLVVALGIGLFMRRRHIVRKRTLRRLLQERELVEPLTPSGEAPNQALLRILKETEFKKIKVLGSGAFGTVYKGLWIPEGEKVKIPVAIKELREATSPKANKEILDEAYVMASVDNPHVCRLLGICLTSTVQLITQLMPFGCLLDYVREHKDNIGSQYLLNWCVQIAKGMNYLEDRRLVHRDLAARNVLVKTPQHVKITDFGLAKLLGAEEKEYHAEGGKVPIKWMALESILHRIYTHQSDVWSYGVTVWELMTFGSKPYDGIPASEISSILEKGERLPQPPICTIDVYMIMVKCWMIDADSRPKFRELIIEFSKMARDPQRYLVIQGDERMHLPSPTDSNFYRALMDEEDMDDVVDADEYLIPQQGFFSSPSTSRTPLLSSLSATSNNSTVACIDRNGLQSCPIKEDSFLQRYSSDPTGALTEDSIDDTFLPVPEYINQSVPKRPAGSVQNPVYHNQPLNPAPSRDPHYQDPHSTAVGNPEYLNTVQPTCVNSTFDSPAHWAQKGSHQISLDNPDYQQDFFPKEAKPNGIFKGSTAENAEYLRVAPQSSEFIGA
Fibroblast growth factor 10 (Homo sapiens), sequence (O15520 whole entry, looked up): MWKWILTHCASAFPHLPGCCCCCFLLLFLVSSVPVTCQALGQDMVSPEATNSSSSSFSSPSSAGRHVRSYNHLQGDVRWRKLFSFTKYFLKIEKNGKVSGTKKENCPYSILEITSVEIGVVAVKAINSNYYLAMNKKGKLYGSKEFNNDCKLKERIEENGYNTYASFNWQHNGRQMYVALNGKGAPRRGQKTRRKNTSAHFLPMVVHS

For `CO[C@H]1O[C@H](CO)[C@@H](OC(=O)Nc2ccc(C(F)(F)F)cc2)[C@H](OC(=O)Nc2ccccc2-c2ccccc2)[C@H]1OC(=O)Nc1ccccc1-c1ccccc1`, the composite z-score was found to be 1.54 in test [1]; 3.29 in [5]; 0.0079 in test [7]; 1.21 in test [8]; 1.06 in test [9]; 0.0108 in test [10]. In addition, the composite z-score in test [11] was found to be 1.29; in test [12], 0.13; in [13] it was 0.411; in test [15], 1.52; in test [16], 1.35; in test [17], 0.223. Moreover, the figures for the composite z-score in test [18], in test [19] and in [20] were 1.15, 0.162 and 0.436, respectively. Also, the z-score is 1.32 (inactive) in [2]; 2.36 (inactive) in test [3]; 29.9 (active) in test [4]; 0.0918 (inactive) in test [6]; -1.03 (inactive) in test [14].
On to `O=C1C2C=CC(C(O)c3ccc([N+](=O)[O-])cc3)N(Nc3ccccc3)C2C(=O)N1c1ccccc1` (stereo not given), for which the composite z-score in test [1] was 0.44; in test [5], 2.68; in test [7], -0.0469; in test [8], -0.456; in test [9], 1.03; in test [10] it was -0.0509. Also, the composite z-score in test [11] was 1.32; in test [12] it was 0.3; in test [13] it was 0.585; in test [15], 0.466; in [16], 0.273; in test [17], -0.0215. The figures for the composite z-score in test [18], in test [19] and in test [20] were 0.481, -0.521 and 0.87, respectively. Moreover, the z-score is -0.247 (inactive) in [2]; 0.485 (inactive) in [3]; 0.495 (inactive) in test [4]; -0.8 (inactive) in test [6]; 4.07 (inactive) in test [14].
On to `[N-]=[N+]=NCc1ccccc1[C@@H]1OC(c2ccc(OCCCO)cc2)=N[C@]1(Cc1ccccc1)C(=O)NCc1ccccc1`, for which the composite z-score in test [1] is 0.872; in test [5], 3.12; in test [7], 0.239; in test [8], -0.0171; in [9], 0.672; in test [10] it was -0.117. Also, the composite z-score in test [11] was 0.869; in [12], -0.0406; in test [13], 0.996; in test [15] it was 0.769; in test [16], 0.113; in [17] it was 0.131. For the same compound, the composite z-score in test [18] was 0.529; in test [19], -0.154; in [20], 0.656. For the same compound, the z-score in [2] is 1.26 (inactive); in test [3] it was 0.8 (inactive); in test [4] it was 8.96 (active); in [6], 0.615 (inactive); in test [14], -1.29 (inactive).
On to `COCCOC(=O)N1C(=O)[C@@]2(c3cc(C#CCCO)ccc31)[C@H](c1ccc(O)cc1)N1[C@H](c3ccccc3)[C@H](c3ccccc3)OC(=O)[C@H]1[C@@H]2C(=O)N1CCc2cc(OC)c(OC)cc2C1`, for which the composite z-score was 1.52 in [1]; 2.45 in test [5]; -0.0616 in test [7]; 1.55 in test [8]; 1.06 in [9]; 0.122 in [10]. For the same compound, the composite z-score in test [11] came out at 1.16; in [12], 0.058; in test [13], 0.342; in [15] it was 1.39; in test [16], 1.31; in test [17] it was 0.878. Also, the composite z-score in test [18] amounted to 1.44; in test [19] it was 0.993; in [20], 1.01. Besides, the z-score in [2] was 0.47 (inactive); in test [3], 0.511 (inactive); in test [4], 1.23 (inactive); in test [6] it was -0.617 (inactive); in [14], 0.305 (inactive).
With `O=C1OCCC=C[C@H]2OC34C=CCN(CCN5CCOCC5)C(=O)[C@H]3N(CCCO)C(=O)[C@@H]4C12` (stereo not given in full), the composite z-score in test [1] was 0.0132; in test [5], 2.98; in test [7] it was -0.257; in [8], -0.293; in test [9] it was 0.329; in [10] it was -0.166. Also, the composite z-score in [11] is 1.41; in test [12], -0.242; in test [13], 0.119; in test [15], -0.272; in test [16], -0.869; in test [17] it was -0.938. Moreover, the composite z-score in test [18] is -0.549; in [19] it was -0.0385; in test [20], 0.564. Besides, the z-score was -0.728 (inactive) in test [2]; -1.14 (inactive) in test [3]; 0.229 (inactive) in [4]; 0.922 (inactive) in [6]; -1.12 (inactive) in [14].
Turning to `COCCOC(=O)N1C(=O)[C@@]2(c3cc(C#CCC(C(=O)OC)C(=O)OC)ccc31)[C@H](C(N)=O)[C@H]1C(=O)O[C@H](c3ccccc3)[C@H](c3ccccc3)N1[C@@H]2c1ccc(OCCO)cc1`, the composite z-score in test [1] is 1.53; in test [5] it was 2.77; in test [7], 0.0139; in test [8], 0.813; in test [9], 1.08; in test [10], -0.0245. The composite z-score is 1.13 in [11]; 0.271 in test [12]; 0.25 in [13]; 1.11 in [15]; 1.31 in test [16]; 0.776 in test [17]. Further, the composite z-score in test [18] is 1.01; in test [19] it was 0.614; in test [20], 0.444. Further, the z-score in test [2] is 2.23 (inactive); in [3] it was 2.01 (inactive); in test [4], 6.44 (inactive); in test [6], -0.55 (inactive); in test [14], -0.517 (inactive).
As for `CCCCCCCCCCC(O)C1C=CC2C(=O)N(C)C(=O)C2N1N1CCCCC1` (stereo not given), the composite z-score in [1] is -0.804; in test [5] it was 1.64; in test [7], -0.118; in test [8] it was -1.9; in test [9] it was -1.14; in test [10] it was -0.368. The composite z-score in [11] is 0.331; in test [12] it was -0.267; in [13], 0.598; in [15] it was -1.9; in test [16], -1.41; in test [17], -2.01. Also, the composite z-score in test [18] is -1.63; in [19] it was -1.29; in test [20] it was 1.35. For the same compound, the z-score in [2] is 1.16 (inactive); in test [3], -2.31 (inactive); in test [4], 2.18 (inactive); in test [6], -1.6 (inactive); in test [14] it was 1.53 (inactive).
As to `CCCC[C@@H](O)C1=C(COC)Cn2c(=O)n(-c3ccccc3)c(=O)n2[C@H]1CO`, the composite z-score in test [1] was -0.0379; in test [5], -0.0333; in [7], -0.246; in test [8], -0.102; in [9] it was -0.62; in test [10], -0.203. Further, the composite z-score in test [11] was -0.0092; in test [12], -0.399; in test [13], -0.318; in test [15] it was 0.035; in test [16], 0.0617; in [17], -0.464. For the same compound, the composite z-score is -0.0013 in [18], -0.184 in test [19] and 0.749 in test [20]. Moreover, the z-score in test [2] is -1.48 (inactive); in test [3], -1.13 (inactive); in test [4], -0.721 (inactive); in [6], 2.84 (inactive); in test [14] it was -0.446 (inactive).
For `COc1ccc(CC[C@H](O)c2cccc(OCC(=O)OC(C)(C)C)c2)cc1`, the composite z-score in test [1] amounted to 1.55; in test [5], 2.12; in [7] it was 0.165; in test [8], 0.956; in test [9], 1.09; in test [10], 0.0656. Also, the composite z-score in [11] was 1.16; in [12], 0.15; in [13] it was -0.0667; in [15] it was 0.883; in [16], 1.06; in test [17], 0.344. The composite z-score in test [18] is 1.09; in test [19], 0.688; in test [20], -0.0035. The z-score is -2.98 (inactive) in test [2]; -3.06 (inactive) in test [3]; 28.1 (active) in [4]; 0.362 (inactive) in test [6]; 1.3 (inactive) in [14].
